Screening data: PubChem BioAssay, several laboratories
tim23-1 inh: growth inhibitors of tim23-1 mutant yeast, primary screen, luminescence, uHTS. S. cerevisiae tim23-1 growth, BacTiter-Glo luminescence, 24 h. inhibition, % at 20 µM. hit rate 1.3% among 330,000. AID 463212, 2010;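 active means growth inhibition of the mutant yeast at or above 50%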;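 further: temperature-sensitive mutant grown at 25 °C; plate controls were DMSO-treated mutant yeast for no effect and medium wells lacking yeast for full effect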
tim10-1 inh: growth inhibitors of tim10-1 mutant yeast, primary screen, luminescence, uHTS; S. cerevisiae tim10-1 ts strain growth, BacTiter-Glo, 24 h; inhibition, % at 20 µM; hit rate 2.2% among 330,000;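 active means inhibition of at least 40%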;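 further: mutant grown at 25 °C; 0% = DMSO wells with yeast and 100% = wells holding no yeast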
NLRP3 yeast inh: NALP3 inflammasome inhibitors in reconstituted yeast, primary screen, luminescence, uHTS. Yeast reconstituted NLRP3/ASC/caspase-1, beta-gal luminescence, 24 h. inhibition, % at 10 µM. hit rate 0.39% among 330,000;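 active means inhibition of 50% or more; inactive means inhibition below 50%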;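 further: plate controls were induced DMSO wells for no effect and uninduced yeast grown without galactose for full effect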
TIM10 inh: growth inhibitors of isogenic TIM10 control yeast, primary screen, counter-screen for tim10-1 yeast inhibitor project, luminescence, uHTS | S. cerevisiae TIM10 strain growth, BacTiter-Glo luminescence, 24 h | inhibition, % at 10 µM | hit rate 1.4% among 330,000;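 active means inhibition of 40% or more at the single tested concentration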;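 further: wild-type TIM10 isogenic control strain grown at permissive 25 °C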
PfHsp90 set2: growth inhibition of PfHsp90-expressing yeast, primary screen, antimalarial PfHsp90 inhibitor project, S. cerevisiae, BacTiter-Glo luminescence, single point, set 2; inhibition, % at 9.4 µM; hit rate 0.32% among 310,000; AID 504621, 2011; BacTiter-Glo ATP, 48 h; yeast lacking PDR1 and PDR3 efflux regulators;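 active means every replicate shows inhibition above about 80%, whatever the replicate mean, limit read from the data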;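 further: 0% = DMSO neutral controls and 100% = 20 µM radicicol positive controls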
tim23-1 conf: tim23-1 mutant yeast growth inhibitors, confirmation, luminescence, single concentration; shares compounds with tim23-1 inh; hit rate 83% among 4,400; inhibition, % at 20 µM; S. cerevisiae tim23-1 growth, BacTiter-Glo luminescence, 24 h;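 active means inhibition above about 39% in either of two replicate wells at 20 µM, limit read from the data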;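 further: temperature-sensitive tim23-1 mutant grown at 25 °C; 0% = DMSO wells with yeast and 100% = medium wells without yeast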
* = called active by the depositor; nt = no result given. In the library only some 3.7% were active in any assay of this set; here they are far more common.

SMILES | tim23-1 inh | tim10-1 inh | NLRP3 yeast inh | TIM10 inh | PfHsp90 set2 | tim23-1 conf
COc1ccc(CC(=O)Nc2ccccc2C(=O)NCCc2ccccc2)cc1 | 17 | 23 | 19 | 2 | 7 | nt
CC(=O)OCC1OC(n2cc(F)c(=O)[nH]c2=O)C(OC(C)=O)C1OC(C)=O (stereo not drawn) | 8 | 3 | -8 | 10 | 1 | nt
NC(=S)N/N=C/c1coc2ccc(Br)cc2c1=O | 78* | 18 | 3 | 34 | -6 | 75*
COc1ccc(/C=C2\SC(=Nc3ccccc3OC)NC2=O)cc1 | 53* | 34 | 19 | 38 | -61 | 60*
O=C(Nc1ncccn1)c1ccc([N+](=O)[O-])o1 | 5 | 0 | 19 | 14 | -24 | nt
Cc1ncoc1C(=O)NC1CCCc2c1cnn2-c1ccc(C(C)(C)C)cc1 (stereo not drawn) | 32 | 21 | -11 | 15 | -10 | nt
O=C(CCl)N1c2ccccc2SCC1c1ccccc1 (stereo not drawn) | 54* | 0 | 9 | 29 | -4 | 51*
COC(=O)[C@H](CC(C)C)NC(=O)c1cc2c(cn1)[nH]c1ccccc12 | 59* | 34 | 9 | 34 | 8 | 63*
COc1ccc(-c2noc(CNC(=O)c3ccc4c(c3)OCO4)n2)cc1 | 53* | -38 | 17 | 3 | -16 | 38
CCOC(=O)C1CCN(C(=O)CS(=O)(=O)Cc2nc(-c3ccccc3Cl)oc2C)CC1 | 3 | 16 | 2 | 4 | -13 | nt
Cc1ccc2ccccc2[n+]1CCCS(=O)(=O)[O-] | 7 | 1 | 11 | -10 | 12 | nt
CCCCn1c(N)c(N(CCOC)C(=O)c2ccc3c(c2)C(=O)N(c2ccccc2Cl)C3=O)c(=O)[nH]c1=O | -6 | -9 | 14 | 4 | 13 | nt
O=C(/C=C/c1ccco1)Nc1scc(-c2ccccc2)c1C(=O)O | 55* | -11 | 36 | 9 | 49 | 46*
CC(=O)Nc1ccc(OS(=O)(=O)c2cc(Cl)ccc2C)cc1 | 52* | 19 | 35 | 1 | -2 | 46*
COc1ccc(N2CCN(CC(=O)c3ccccc3)CC2)cc1 | 12 | 29 | 14 | 16 | 0 | nt
CC1Oc2cc3oc4c(O)c(O)ccc4c(=O)c3c(O)c2C1(C)C (stereo not drawn) | 69* | 34 | 11 | 17 | 104* | 70*
CCn1c(-c2cccnc2Cl)nc2cc(Cl)c(Cl)cc21 | 28 | 23 | 12 | -5 | 5 | nt
COC(=O)CSc1nnc2n(-c3ccc(OC)cc3)c(=O)c3c4c(sc3n12)CCCCC4 | 2 | 21 | 2 | 19 | 10 | nt
COc1ccc(CN2CCN(C(=O)c3cccc4ccccc34)CC2)cc1Br | 50* | -7 | 17 | 4 | -12 | 19
O=C(NC(NNc1ccc([N+](=O)[O-])cc1)(C(F)(F)F)C(F)(F)F)c1ccc(F)cc1 | 32 | 39 | 5 | 31 | 44 | nt
Cn1c(-c2sc3ccccc3c2Cl)n[nH]c1=S | 52* | 27 | 18 | 29 | -23 | 44*
CC(C)(C)n1nc(Cc2cccc3ccccc23)c2c(N)ncnc21 | 62* | 28 | 44 | 22 | -14 | 62*
O=C1/C(=C\c2cccs2)N=C(c2cccs2)N1Nc1ccccc1 | 66* | 31 | -5 | 32 | -11 | 41*
Fc1ccc(CSc2nc3ccccc3[nH]2)c2ccccc12 | 56* | 32 | 41 | 39 | -44 | 55*
C#CCOCCOCCOCCNc1nc(N2CCN(C(=O)CCCCCCCCCCNC(=O)Cn3cc(C[C@@H](C)O)nn3)CC2)nc(N2CCN(C(=O)CCCCCCCCCCNC(=O)[C@H](CCCCN)n3cc(C[C@@H](C)CC)nn3)CC2)n1 | 54* | 34 | 30 | 7 | 9 | 56*
SMILES | tim23-1 inh | tim10-1 inh | NLRP3 yeast inh | TIM10 inh | PfHsp90 set2 | tim23-1 conf
Cc1ccc2c(c1)COc1c3ccc(C(=O)N4CCCCC4)cc3nn1-2 | 27 | 23 | 10 | 21 | -10 | nt
CC1=NOC(=O)/C1=C\c1ccc(-c2cccc(Cl)c2)o1 | 57* | 16 | 4 | 32 | -14 | 69*
CCCCn1c(-c2ccc(OC(F)F)cc2)nc2c1c(=O)[nH]c(=O)n2CC(C)C | 9 | 16 | 33 | 8 | -20 | nt
O=C(NC(=S)Nc1ccccc1N1CCOCC1)c1ccc(Br)cc1 | 55* | 33 | 40 | 29 | -19 | 54*
O=C(Nc1ccccn1)c1ccc(Cl)s1 | 8 | -18 | 16 | 7 | 22 | nt
COc1ccccc1N1CCN(CCCN=C2CC(=O)N(C)C(=O)N2C)CC1 | -15 | -6 | 18 | -11 | -6 | nt
O=c1c2ccccc2oc2c1ccc1ccccc12 | 55* | -13 | nt | 28 | -40 | 21
C(=N\Nc1nc2ccccc2s1)/c1ccccn1 | 58* | 37 | 17 | 25 | nt | 61*
Cc1ccccc1NC(=O)CCCC(=O)c1ccccc1 | 1 | 0 | 21 | -8 | 35 | nt
CCOc1ccc(-c2cccc(NC(=O)c3cccs3)c2)nn1 | 63* | 5 | 22 | -2 | 7 | 47*
C=CCn1c(SCc2cc(=O)n3ccsc3n2)nc2cc(Cl)ccc2c1=O | 55* | 27 | 25 | 29 | 42 | 59*
Clc1ccc(-n2nnnc2CN2CCOCC2)cc1Cl | 5 | 20 | -1 | -14 | -1 | nt
O=C(/C(=C/O)N=Nc1ccc(Cl)cc1)c1ccncc1 | 62* | 16 | 10 | -20 | -43 | 57*
Nc1ccc(O)c2c1C(=O)c1ccccc1C2=O | 53* | 13 | 10 | 1 | -32 | 55*
O=C(CCc1ccc(S(=O)(=O)N2CCOCC2)cc1)OCC(=O)c1ccccc1F | 28 | 29 | 15 | 4 | -30 | nt
Cc1ccccc1NS(=O)(=O)c1ccc(C(=O)N2CCN(S(=O)(=O)c3ccccc3)CC2)cc1 | 6 | -7 | 11 | -3 | 3 | nt
CCOc1ccc(C(Nc2cccnc2)c2cc(Cl)c3cccnc3c2O)cc1 (stereo not drawn) | 56* | 39 | 21 | 12 | 106* | 69*
